# HSP90 refold inh: HSP90 inhibitors, primary screen, cell lysate, luminescence; Heat shock protein HSP 90 (rabbit reticulocyte lysate; luciferase refolding); Rabbit reticulocyte lysate, luciferase refolding luminescence, 3 h; inhibition, % at 5.6 µM; hit rate 0.91% among 290,000; AID 1789, 2009;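 active = inhibition above the screen-wide mean plus 3 SD, computed separately per campaign, cut at about 16% in these data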;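 note: 0% = DMSO wells and 100% = 60 µM geldanamycin wells; inhibitors lower the luminescence because luciferase stays unfolded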
# PPC-1+TRAIL kill: compounds killing PPC-1 cancer cells with TRAIL present, primary screen, TRAIL potentiator project, ATPLite luminescence, uHTS; PPC-1 cells + TRAIL, ATPLite viability luminescence; cell killing (% activity), % at 4 µM or 5 µM; hit rate 0.41% among 220,000; AID 1443, 2008;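 active = cell killing above 50% in the first pass at 4 µM, then a duplicate retest at 5 µM averaging 50% or more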;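 note: plate controls were cells with TRAIL plus DMSO for no effect and medium-only wells lacking cells for full effect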
# C8 TRAIL sens: viability loss with TRAIL in NB7+C8 cells, primary screen, TRAIL sensitizer project, cell-based, ATPlite luminescence; inhibition (viability loss, TRAIL sensitization), % at 10 µM; hit rate 1% among 360,000; AID 624354, 2012;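 active = compounds causing at least 50% loss of cell viability in the single-dose screen, relative to plate controls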
# TROY signal inh: inhibitors of TROY-driven NF-kB signaling, primary screen, Q293 LMP1-TROYcd cells, NF-kB luciferase, uHTS; Q293 LMP1-TROYcd NF-kB luciferase reporter, 4 h; inhibition, % at 10 µM; hit rate 0.98% among 360,000;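 active = compounds whose plate-normalised and pattern-corrected inhibition of the luciferase reporter signal at the single screening dose is 50% or more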
# Platelet DG rel: inhibitors of platelet dense granule secretion, primary screen, cell-based, MLPCN, human platelets; human platelet-rich plasma, SFLLRN dense granule ATP release, luminescence; inhibition, %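 (compounds screened at 7.5 µM in platelet-rich plasma)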; hit rate 0.22% among 300,000;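 active = mean replicate score, as percent of positive control, at or above 50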
# TWEAK-Fn14 inh: inhibitors of TWEAK-Fn14 signaling, primary screen, luciferase reporter cells, uHTS; TWEAK-stimulated Fn14 reporter cells, luciferase luminescence, 8 h; inhibition, % at 10 µM; hit rate 2% among 360,000; AID 1159606, 2016; in the data active = inhibition above about 50%
# * marks the source's active call; other numbers are inactive results; . = no result given. The list is not random: actives were taken first. Their share in the collection is about 3.5%.
SMILES,HSP90 refold inh,PPC-1+TRAIL kill,C8 TRAIL sens,TROY signal inh,Platelet DG rel,TWEAK-Fn14 inh
CCOC(=O)Nc1ccc2nc(Sc3ccc(Cl)cc3)sc2c1,-1.2,12.3,21.8,81.5*,-0.1,9.3
Cc1ccccc1C(=O)Nc1ccc(-c2nc3ccc(C(=O)c4ccccc4)cc3[nH]2)cc1,-3.5,5.4,-6.0,.,6.4,70.3*
Cc1ccc(S(=O)(=O)c2c(N)n(CCCN(C)C)c3nc4ccccc4nc23)cc1,0.3,3.7,6.7,1.9,3.7,11.1
Cc1cc(C(=O)Nc2cccc(-c3ccc(N4CCOCC4)nn3)c2)ccc1[N+](=O)[O-],.,.,50.5*,-39.9,14.2,-13.5
CC(C)N(C(=O)CSc1nnc(Cn2nnc3ccccc32)n1C)C(C)C,-5.2,3.1,-2.4,-0.9,1.1,-8.0
CCOC(=O)N(C)C[C@H]1OCc2cnnn2CCCC(=O)N([C@@H](C)CO)C[C@@H]1C,.,.,-13.8,-0.3,.,18.0
CC(C)(C)OC(=O)C[C@H]1C/C=C\C[C@@H](CC(=O)N[C@@H](CO)Cc2ccccc2)C(=O)NCCOC1=O,.,.,-4.7,10.2,.,-0.6
COc1cccc(CN2CC(C(=O)N3CCN(c4ccc(Cl)cc4)CC3)CCC2=O)c1 (centres undefined),-1.8,.,1.4,1.6,4.9,2.6
CC(C)(C)c1ccc(NC(=O)c2ccccc2)c([N+](=O)[O-])c1,4.3,36.1,14.3,58.0*,-0.3,29.9
COc1cc2sc3ccc(-c4ccc(N(C)C)nc4)cc3c(=O)c2cc1OC,.,.,.,.,0.9,.
COc1ccc(Br)c(C(=O)Nc2nc3ccccc3[nH]2)c1,0.6,.,-4.7,-27.9,-2.9,-0.9
Cc1ccc2oc(-c3ccco3)nc2c1,-2.7,-1.5,4.0,-30.4,6.5,13.0
Cc1ccc(CNC(=S)NC2CCC(C(C)(C)C)CC2)cc1 (centres undefined),1.0,.,9.9,51.0*,-7.6,-15.1
COc1cccc2cc(C(=O)Nc3cccc(C)n3)c(=O)oc12,.,5.2,9.8,49.5,4.5,56.8*
COc1ccc(C(CNC(=O)CCNS(=O)(=O)c2ccccc2C(F)(F)F)N2CCOCC2)cc1 (centres undefined),.,.,-9.2,11.5,.,3.5
COc1ccc(NC(=O)CSc2ccc3ccccc3c2)cc1S(=O)(=O)N1CCCCC1,-3.9,4.6,25.0,19.1,-4.9,58.5*
Cc1ccc(N(C)S(=O)(=O)c2cccc(C(=O)OCC(=O)c3c(N)n(C)c(=O)n(C)c3=O)c2)cc1,.,.,-0.1,51.6*,.,38.4
COc1cc2c(cc1OC)C(c1ccc(-c3ccc(Cl)c(Cl)c3)o1)=NCC2,1.7,11.9,22.5,47.4,3.3,75.5*
CC(C)c1ccc(C2c3[nH]c4ccccc4c3C[C@H]3C(=O)N(c4ccccc4C(=O)N4CCC[C@@H]4C(=O)O)C(=O)N23)cc1 (some centres undefined),-2.4,.,4.3,66.4*,0.0,34.2
COc1ccc2c(c1)Cc1sc(NC(=O)c3ccco3)nc1-2,-1.7,21.1,-11.7,-5.2,-1.5,-2.8
CN1OC[C@@H]2CN(C(=S)NCCc3ccccc3)[C@H](c3ccccc3Br)C[C@@H]21,.,.,2.8,-4.4,.,-20.8
C=CCN1C(=O)/C(=C/c2ccc(OC(C)=O)c(OCC)c2[N+](=O)[O-])SC1=S,-2.1,23.0,42.8,43.0,-0.3,59.9*
Cc1ccccc1N1C(N)=NC(N)=NC1(C)C,-1.3,14.8,.,.,11.3,.
Cn1c(C(=O)O)c(CC(=O)Nc2ccc3c(c2)OCCO3)c2ccccc21,4.7,-12.6,-2.9,76.9*,3.7,91.6*
Cn1nc(C(F)(F)F)c2cc(C(=O)Nc3ccc(F)cc3)sc21,3.6,-7.1,-0.2,8.8,12.8,-33.5
Cc1ccc(C)c(S(=O)(=O)NCC(=O)Nc2ccc3c(c2)OCO3)c1,-3.3,.,20.6,-8.7,2.9,5.3
CN(C)S(=O)(=O)c1cccc(NC(=O)c2cccc(S(=O)(=O)N3CCCCCC3)c2)c1,.,.,33.5,45.0,.,7.8
CCCc1nc2ccccc2c(C(=O)OCC(=O)Nc2ccc(S(=O)(=O)N3CCOCC3)cc2)c1CC,5.0,6.1,13.5,78.4*,0.5,36.7
CCn1c(C)cc(C(=O)COC(=O)c2ccccc2[N+](=O)[O-])c1C,.,.,93.2*,89.9*,.,105.3*

# High-throughput results (PubChem)
